An excerpt weighted towards active compounds, which were near 9.3% of everything screened.
FMDV antiviral: antivirals against foot and mouth disease virus; FMDV antiviral cell-based qHTS; Potency, µM (highest dose often 57.9 µM), most hits filed as inhibitors; 1.2% of 410,000 active; calls by dose curve; tested in HEK293T cells; further: read-out not given here; nearly all actives have a fitted effect of over 45% in size
Vaccinia Venus: vaccinia inhibition (Venus reporter). Vaccinia virus Venus reporter expression, fluorescence. Potency, µM (top dose mostly 36.5 µM), hits mostly inhibitors. 0.46% of 330,000 active. AID 720580; calls by dose curve; tested in A549 cells; further: nearly all actives have a fitted effect of over 30% in size
Vaccinia mCherry: inhibitors of vaccinia virus infection (mCherry reporter signal) | AID 720579 | 0.63% of 310,000 active | Potency, µM (series often up to 36.5 µM), hits mostly inhibitors | Vaccinia virus mCherry reporter infection, fluorescence; calls by dose curve; tested in A549 cells; further: nearly all actives have a fitted effect of over 35% in size
HCMV antiviral: inhibitors of human cytomegalovirus; AID 1259415; 4.5% of 410,000 active; activity change, negative = inhibition, % at 57.5 µM; HFF cells, HCMV-luciferase reporter, 72 h; stronger effect = lower value; in the data active means activity change below about -60%; inconclusive means no clear call, values can overlap the other calls; inactive means above about -39%
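Human foreskin fibroblasts infected with luciferase-reporter HCMV at MOI 1 PFU/cell, compounds at two doses. Luciferase measured 72 h post infection; normalized to buffer-only basal and Salinomycin (10uM) controls.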
HCV inh: inhibitors of hepatitis C virus infection | 3.4% of 340,000 active | Huh7.5.1 HCVcc-Cre infection, luciferase reporter, 44 h | Potency, µM (highest dose often 41.8 µM), hits mostly inhibitors
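Cells (1,000/well) were plated 4 h before compound, then infected with HCVcc-Cre virus (~0.5 moi). After 44 h further culture, infection was read as luciferase luminescence following a 15 min substrate incubation at room temperature.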
Sm TGR block: blocks Schistosoma mansoni thioredoxin glutathione reductase. Potency, µM (top dose mostly 114 µM), hits mostly inhibitors. Q962Y6. 3% of 360,000 active. purified TGR, DTNB reduction, TNB absorbance 405 nm; further: nearly all actives have a fitted effect of over 60% in size
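First, TGR (20 nM dispensed) and NADPH were mixed with compound. Second, a 15 min room-temperature incubation followed. Third, further NADPH and then DTNB were added to start the reaction. Finally, TNB absorbance was monitored kinetically.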
Hits are given with their value; n = inactive; u = inconclusive; x = no result given; [ ] = another dose, or the depositor's remark. Unless noted, the call rests on the fitted dose curve; in most records, active means well fitted curve in the direction sought with a large enough effect; inconclusive means small, poorly fitted or top-dose-only effect, or another doubt; inactive means no such curve, though single readings can be large; an effect the other way counts as inactive or inconclusive.

SMILES	FMDV antiviral	Vaccinia Venus	Vaccinia mCherry	HCMV antiviral	HCV inh	Sm TGR block
CCCC1(c2ccccc2)NC(=O)N(CC(=O)Nc2sc(-c3ccccc3)cc2C(=O)OCC)C1=O (configuration not stated)	n	n	n	-62	n	n
CS(=O)(=O)Nc1nc2n(n1)C(c1ccccc1)C=C(c1ccc(Br)cc1)N2 (configuration not stated)	n	n	n	x	n	22µM
Nc1c2ccccc2nc2ccccc12	u	10µM	u	-99.4	5.01µM	n
COC(=O)/C=C1\OC(C)c2ccccc21 (configuration not stated)	x	x	x	n	x	x
Cc1ccc(S(=O)(=O)c2nnn3c2nc(N(C)Cc2ccccc2)c2cc(Cl)ccc23)cc1C	n	n	n	n	x	n
CCOC(=O)C1=C(N)OC(CCl)=C(C#N)C1c1ccsc1 (configuration not stated)	u	n	n	n	n	13µM
C[C@]12C=CC(=O)C=C1CC[C@@H]1C2=CC[C@]2(C)[C@@H](C(=O)CN3CCN(c4cc(N5CCCC5)nc(N5CCCC5)n4)CC3)CC[C@@H]12	n	u	1µM	u	n	x
Cc1cccn2c(=O)c(/C=C(\C#N)C(=O)NCc3ccccc3)c(N3CCC(C(N)=O)CC3)nc12	n	n[7.34 µM]	n[7.34 µM]	n	n	n
COc1cc(Cl)c(NC(=O)C2CCN(S(=O)(=O)c3c(C)noc3/C=C/c3ccccc3F)CC2)c(OC)c1	n	n[7.34 µM]	n[7.34 µM]	n	x	n
COc1ccc(NC(=O)c2cnn(-c3ccc(C)c(C)c3)c2C2CCNCC2)cc1OC	n	n	n	n	x	45µM
CC(=O)N1CC(C(=O)Nc2ccc3c(c2)OCO3)Oc2ccccc21 (configuration not stated)	n	n	n	n	n	x
Cn1cnc([N+](=O)[O-])c1S(=O)(=O)Nc1ccccc1	22µM	n	n	n	u	x
CCN1CCN(C(=O)/C=C/c2ccccc2[N+](=O)[O-])CC1	n	n	n	n	n	x
O=C(COC(=O)c1ccc(Cl)c([N+](=O)[O-])c1)NC1CCCC1	n	x	x	n	n	n
CNC(=S)NCCc1cc2c(OC)ccc(OC)c2[nH]c1=O	n	x	x	n	n	n
Cc1cc(-c2ccccc2)nc(N/N=C/c2ccc(O)cc2O)n1	n	u	u	n	10µM	n
Cc1ccc2nc(-c3ccccc3)nn2c1	11.2µM	n	n	n	n	x
Cc1ccc(NC(=O)CNC(=O)OCc2ccccc2)cc1C	n	n	n	n	n	0.11µM
O=C(Nc1cccnc1)c1cc2nc(C3CC3)cc(C(F)(F)F)n2n1	n	u	x	n	u	n
OCC#CCSc1nnc(-c2ccc(Br)cc2)o1	n	x	x	n	u	n
Cc1ccc(C(=O)N2CCN3C(=O)c4ccccc4C23c2ccc(Cl)cc2)cc1 (configuration not stated)	n	u	x	-71	10µM	n
COc1cc(/C=C/C(=O)NC(C)CCc2ccccc2)cc(OC)c1OC (configuration not stated)	n	n	n	n	u	n
c1ccc(-c2nc(NCc3cccs3)c3ccccc3n2)cc1	n	n	n	u	u	n
O=C(CNC(=S)NC(=O)C1CCCCC1)c1ccccc1	n	n	n	-78.8	n	n
Cc1ccc2nc3c(cc2c1)CN(Cc1ccco1)C(=NCC1CCCO1)S3 (configuration not stated)	n	n	n	-70	n	u
SMILES	FMDV antiviral	Vaccinia Venus	Vaccinia mCherry	HCMV antiviral	HCV inh	Sm TGR block
COc1ccc(C(NC(=O)c2ccc(-c3ccccc3)cc2)c2ccccc2)cc1 (configuration not stated)	n	n	n	-66	n	n
Cc1ccc(NC(=O)C2=NNC(=O)CC2)cc1S(=O)(=O)Nc1ccc(SC(F)F)cc1	n	n	n	n	n	n
COc1ccc(NS(=O)(=O)c2ccc(C)c(C(=O)NNC(=O)c3ccccc3O)c2)cc1	n	n	n	n	u	n
Cc1cccc(Sc2ccc([N+](=O)[O-])cc2[N+](=O)[O-])n1	u	n	n	-72	n	n
Nc1ccc(C2=Nc3cccc4cccc(c34)N2)cc1	n	x	x	n	n	u
O=C(C=Cc1ccc(O)c(O)c1)NCC(=O)NC(Cc1ccccc1)C(=O)O (configuration not stated)	x	x	x	n	x	x
COc1ccc(OCC(=O)N2CCN(C(=O)c3ccc(OC)cc3)CC2)cc1	n	n	n	n	x	n
CC(C)(C)c1o[nH]c(=O)c1C[C@H](N)C(=O)O	n	x	x	x	x	x
Cc1ccc(CNC(=O)COC(=O)c2cc3c(s2)CCC(C)C3)cc1 (configuration not stated)	n	n	n	n	n	n
Cc1cccc(NC(=O)Nc2ccc(C#N)cc2)n1	n	u	u	-84	n	n
CCN(C(=O)CSc1ncccc1C(=O)Oc1cccc([N+](=O)[O-])c1)c1cccc(C)c1	25µM	n	n	n	n	n
Cc1cc(C)c(NC(=O)c2ccc3nc(C(C)C)oc3c2)c(C)c1	n	n	n	n	x	n
CCCCNCC(=O)Nc1sc(C)c(C)c1C(=O)OCC	n	n	n	n	11µM	n
Cc1ccc(-c2ccc(=O)n(CCC(=O)N3CCN(c4cccc(C)c4)C(C)C3)n2)cc1 (configuration not stated)	u	x	x	n	u	n
COc1ccc(C2CC(c3ccccc3)=NN2C(=O)c2cccs2)cc1 (configuration not stated)	n	n	n	n	u	n
CCOc1ccc(OCCC(=O)OCC(=O)NCc2ccccc2)cc1	n	x	x	n	n	n
COc1cccc(NC(=S)NC(=O)c2cccnc2)c1	n	n	n	n	n	11µM
Cc1ccc(Sc2ncccc2C(=O)O)cc1C	u	n	n	-67.0	n	n
CC(=O)Nc1cc(-c2ccc(N3CCN(C)CC3)cc2)cn2c(-c3ccc(F)c(Cl)c3)cnc12	n	u	u	n	x	x
CCCC(=O)NCC(c1ccc2c(c1)OCO2)N1CCOCC1 (configuration not stated)	n	n	n	n	x	n
COc1cc(/C=C2/C(=O)ON=C2c2ccccc2)ccc1O	u	n	n	n	n	25µM
Cc1ccc(NC(=O)COC(=O)c2csc3c2CCC(C)C3)cc1S(=O)(=O)N1CCCCC1 (configuration not stated)	n	n	n	n	u	n
Cc1ccc(-c2cc(C(=O)Nc3cccc(S(=O)(=O)N(C)C)c3)c3ccccc3n2)o1	n	n	n	n	u	22µM
Cc1ccc(C(=O)N2N=C(c3ccccc3O)CC2c2ccccc2)cc1 (configuration not stated)	n	n	n	n	n	n
COc1ccc(/C=C/C(=O)OCC(=O)NC2CCCC(C)C2C)cc1S(=O)(=O)N1CCOCC1 (configuration not stated)	n	x	x	n	n	n
CC1(C(=O)NS(=O)(=O)C2CC2)CCCN(C(=O)c2ccccc2)C1 (configuration not stated)	n	n	n	n	x	x
O=C(CN1CCOCC1)NNc1c2ccccc2nc2ccccc12	n	n	u	n	8.91µM	n
CCCS(=O)(=O)NC(=O)C1(C)CCN(C(=O)c2ccc(F)cc2Cl)C1 (configuration not stated)	n	n	n	x	x	x
Cc1nnc2ccc(N3CCC4(CC3)OCCO4)nn12	n	n	n	-62	n	n

Screens: PubChem, National Center for Advancing Translational Sciences (NCATS)
